Hits are enriched below; roughly 17% of the tested compounds scored in any of these assays.
HT1080NT lethal: qHTS for induction of synthetic lethality in tumor cells producing 2HG: qHTS for the HT-1080-NT fibrosarcoma cell line. HT-1080-NT fibrosarcoma viability, CellTiter-Glo ATP luminescence, 48 h. 360,000 tested, 1.6% active. Potency, µM (series often up to 46.1 µM), without a hit: top-dose activity, negative = less viability, usual class: cytotoxic;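 note: NT is the 2HG producing partner of a matched IDH1 knockdown line; 0% = DMSO-treated cells and -100% = media-only wells without cells; nearly all actives have a fitted effect of over 55% in size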
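Viability of the 2HG-overproducing fibrosarcoma line after 48 hours of compound exposure at 37 degrees C was determined by luminescence with CellTiter-Glo, and concentration-effect curves were then fitted and categorized.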
HT1080 IDH1KD tx: qHTS for induction of synthetic lethality in tumor cells producing 2HG: qHTS for the HT-1080-IDH1KD cell line; HT-1080 IDH1 knockdown viability, ATP luminescence, 48 h; 360,000 tested, 2% active; AID 686971, 2013; Potency, µM (doses to about 46.1 µM), for inactives: top-dose activity, negative = toxicity, most hits filed as cytotoxic;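 note: 0% = DMSO wells and -100% = cell-free medium wells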
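After a 2 h attachment period, IDH1KD HT-1080 cells took pin-transferred compound for 48 h at 37 °C; ATP-based luminescence after 10 min room-temperature reagent incubation reported viability.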
HepG2 viability: qHTS for Inhibitors of TGF-b: Cytotox Counterscreen | 410,000 tested, 0.76% active | HepG2 CAGA-GFP viability, ATP luminescence, 18 h | Potency, µM (top dose mostly 46.1 µM), without a hit: top-dose activity change, negative = cytotoxicity, most hits filed as cytotoxic | AID 588856, 2011
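CellTiter-Glo luminescence gave cytotoxicity after 18 hours at 37 degrees C. The cells were HepG2 CAGA-GFP in 1% FBS DMEM, stimulated with 500 pg/mL TGF-beta after compound addition. %Activity was normalised to no-cell wells (complete cell-killing) and DMSO (no toxicity), and curves were fitted and classified.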
TDP1 cell noCPT: qHTS for Inhibitors of human tyrosyl-DNA phosphodiesterase 1 (TDP1): qHTS in cells in absence of CPT | AID 686978, 2013 | DT40 Tdp1-/- hTDP1 cells, no CPT, ATP luminescence, 48 h | 420,000 tested, 15% active | Potency, µM (top dose mostly 46.2 µM), for inactives: at the top dose activity change, negative = growth inhibition, actives largely listed as inhibitors; note: % is set by controls: 0 for no effect and ±100 for the full control effect; nearly all actives have a fitted effect of over 55% in size
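Compound effects on proliferation are scored in DT40 Tdp1-/-;hTDP1 cells in the absence of CPT. ATP levels (CellTiter-Glo luminescence) are recorded after a ≥48 hr, 37 °C incubation.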
DT40 TDP1 CPT: qHTS for Inhibitors of human tyrosyl-DNA phosphodiesterase 1 (TDP1): qHTS in cells in presence of CPT; AID 686979, 2013; 420,000 tested, 12% active; chicken DT40 Tdp1-/-;hTDP1 cells + 20 nM CPT, ATP luminescence, 48 h; Potency, µM (titrated, usually from 46.2 µM), inactives show at the highest dose activity change, negative = growth inhibition, hits mostly inhibitors; note: % is set by controls: 0 for no effect and ±100 for the full control effect; nearly all actives have a fitted effect of over 55% in size
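Chicken DT40 Tdp1-/- cells stably complemented with human TDP1 were seeded at 400 cells/well in medium containing 20 nM camptothecin, exposed to pin-transferred compounds, and grown at 37 °C for at least 48 hr. Viability was read as ATP luminescence.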
TGFb SMAD3 inh: qHTS for Inhibitors of TGF-b; 410,000 tested, 1.2% active; HepG2 CAGA-GFP TGF-b/SMAD3 reporter, GFP fluorescence, 18 h; TGF-beta stimulated, 500 pg/mL final; Potency, µM (series often up to 46.1 µM), inactives show at the highest dose activity, negative = inhibition, usual class: inhibitors; note: % is set by controls: 0 for no effect and ±100 for the full control effect; nearly all actives have a fitted effect of over 65% in size
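Inhibition was scored as loss of TGF-beta-induced (500 pg/mL final, 18 hours, 37 degrees C) GFP in HEPG2 cells carrying a CAGA-GFP reporter, in DMEM with 1% FBS. Well GFP was summed per cell; Activity was normalised to unstimulated and stimulated DMSO wells, then concentration-response fitting.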
* hit, by the source's call; ? = inconclusive; . = no result given; [ ] = remark or other dose. Calls come from the whole dose curve; as a rule, active = well fitted curve in the direction sought with a large enough effect; inconclusive = small, poorly fitted or top-dose-only effect, or another doubt; inactive = no such curve, though single readings can be large; an effect the other way counts as inactive or inconclusive. Potency is the fitted concentration of half-maximal effect.

SMILES	HT1080NT lethal	HT1080 IDH1KD tx	HepG2 viability	TDP1 cell noCPT	DT40 TDP1 CPT	TGFb SMAD3 inh
O=C(c1sc2cc(F)ccc2c1Cl)N1CCN(c2cccc(Cl)c2)CC1	12%	4%	-17%	?	?	-11%
Cc1cc(Cl)ccc1OCC(=O)NCC(c1cccs1)N1CCOCC1 (centres undefined)	-13%	-21%	6%	16µM*	?	-8%
Cc1ccc(OCc2nnc(SCC(=O)c3ccccc3)n2-c2ccccc2)cc1	?	?	-4%	?	?	?
CN(C(=O)C1CCN(S(=O)(=O)c2ccccc2)CC1)c1c(N)n(Cc2ccccc2)c(=O)[nH]c1=O	1%	12%	-18%	-1%	-27%	-2%
COc1cc(-c2ccno2)ccc1S(=O)(=O)N1CCN(c2ccc(F)cc2)CC1	.	.	-8%	7.3µM*	?	?
Cc1cc(C)n2nc(SCC(=O)NC3(C#N)CCCCC3)nc2n1	8%	5%	5%	-16%	-17%	-1%
Cc1sc2ncnc(N(C)Cc3cccs3)c2c1C	-9%	-14%	-17%	?	?	?
CC1CC1C(=O)Nc1nc(-c2ccccc2)cs1 (centres undefined)	5%	-4%	-45%	5.8µM*	5.2µM*	-2%
CC(C)OCCCn1c(SCC(=O)N2CCc3ccccc32)nc2ccccc2c1=O	-19%	?	-3%	12µM*	?	2%
OC(c1ccccc1)(c1nc(-c2ccc3ccccc3c2)cs1)C(F)(F)F (centres undefined)	?	?	-99%	?	21µM*	?
COCCN(C(=O)CCC(=O)Nc1cc(C)on1)C(C(=O)NC1CCCC1)c1ccc(C(C)C)cc1 (centres undefined)	-5%	-19%	-2%	?	-8%	-29%
CCCOc1ccc(CN(CCC#N)C(=S)NC(=O)c2ccccc2)cc1	-11%	-20%	-18%	5.2µM*	7.3µM*	0%
Cc1ccc(S(=O)(=O)N2[C@@H](c3ccc(Cl)c(Cl)c3)C(C(=O)O)=C[C@H]2C(C)(C)C)cc1	-5%	-12%	-30%	?	?	?
O=C(OCC(=O)N1CCN(C(=O)c2ccco2)CC1)c1cccc(S(=O)(=O)N2CCc3ccccc32)c1	-9%	-10%	-13%	?	-21%	?
O=S(=O)(Nc1ccccc1O)c1ccc(Cl)nc1	2%	3%	0%	13%	-12%	-20%
O=C(Nc1ccccc1C(=O)OCc1cc(=O)n2c3c(sc2n1)CCCC3)c1cccc(Cl)c1	.	.	4%	?	?	20%
Cc1ccc(Nc2ncnc3c2cnn3-c2ccccc2)c(C)c1	.	.	-23%	.	.	0%
C(=NNc1ccc2ccccc2n1)c1ccccn1	18µM*	7.3µM*	-37%	1µM*	1.6µM*	?
COc1ccc(S(=O)(=O)N2CCN(CC(=O)Nc3ccc(Cl)c(C(F)(F)F)c3)CC2)cc1	.	.	-1%	8.2µM*	9.2µM*	?
Cc1noc(C)c1-c1cncnc1NCc1cccnc1	.	.	.	2%	2%	.
O=C(Nc1nc2n(n1)C(c1ccc(F)cc1)C=C(c1ccccc1)N2)c1cccc([N+](=O)[O-])c1 (centres undefined)	.	.	-11%	10µM*	18µM*	-25%
Cc1ccnc2nc(C(=O)OCC(=O)N(CC(C)C)C3CCS(=O)(=O)C3)nn12 (centres undefined)	3%[9.24 µM]	-2%	5%	15%	-2%	18%
COCC(C)n1c(C)cc(C(=O)CSc2nnc(N)s2)c1C (centres undefined)	-1%	0%	0%	?	?	6%
Cc1ccccc1CN1C(=O)CN(S(C)(=O)=O)CC1(C)C(=O)Nc1ccc2c(c1)OCCO2 (centres undefined)	-1%	-3%	.	11%	9%	.
CCc1ccc(-c2nc3c(c(SCc4ccc(F)cc4)n2)Cc2c(CO)cnc(C)c2O3)cc1	.	.	-30%	-19%	-4%	-30%
SMILES	HT1080NT lethal	HT1080 IDH1KD tx	HepG2 viability	TDP1 cell noCPT	DT40 TDP1 CPT	TGFb SMAD3 inh
CCN(CC(=O)NCc1cccs1)C(=O)c1ccc(-c2ccccc2F)o1	1%	11%	0%	18µM*	?	3%
CO/N=C(/C(=O)N[C@@H]1C(=O)N2C(C(=O)O)=C(COC(N)=O)CS[C@H]12)c1ccco1	.	.	.	11%	?	.
Cc1c(Cl)ccc2c(C(=O)NCCN3CCCCC3)cc(-c3ccccn3)nc12	?	23µM*	-4%	9.2µM*	?	-26%
COc1cc(/C=N/NC(=O)c2nc(C)cc(C)n2)ccc1O	2%	10%	-6%	-24%	-12%	-9%
O=C(OCCN1C(=O)c2cccc3c(N4CCOCC4)ccc(c23)C1=O)c1ccc(Cl)cc1Cl	1.8µM*	2.3µM*	4%	4.1µM*	3.7µM*	50%
O=C(Cn1c(-c2cccs2)cc2ccccc21)NCCCN1CCN(c2ccc(F)cc2)CC1	.	.	-28%	23µM*	23µM*	?
Cc1nn(CC(=O)NC2(C#N)CCCCC2)c(C)c1[N+](=O)[O-]	-5%	1%	-10%	10%	-15%	-1%
CCCCOCCCNC(=O)C[C@@H]1C[C@@]2(C(=O)OC)CCCCC=C2N(Cc2ccccc2)C1=O	0%	13%	.	13µM*	18µM*	.
CCOc1ccc(Nc2oc(/C=C/c3cccc(OC)c3)nc2C#N)cc1	.	.	-15%	23µM*	?	?
CCCN1CCN(c2nnc(-n3cccc3C(=O)Nc3ccccc3C(F)(F)F)s2)CC1	.	.	-33%	21µM*	21µM*	?
CCO[C@H]1OC(C(N)=O)=C[C@@H](c2csc3ccccc23)[C@@H]1CCCO	4%	1%	-10%	2%	-2%	6%
Cc1c(C(=O)NCc2ccccc2Cl)sc2nc3n(c(=O)c12)CCCCC3	.	.	-10%	26µM*	?	1%
COc1ccc(Cl)cc1NS(=O)(=O)c1cc(-c2cc(C)no2)ccc1C	.	.	-2%	7.3µM*	6.5µM*	-2%
COc1ccc(NC(=O)C2C3C=CC4(O3)C2C(=O)N(CCN2CCCCC2C)C4C(=O)NC2CCCCC2)cc1 (centres undefined)	-16%	-16%	-8%	19%	0%	6%
CC(NCC1(N2CCOCC2)CCCCC1)C(=O)N1CCc2ccccc21 (centres undefined)	-3%	-1%	-7%	?	-15%	-1%

Bioassay records from PubChem BioAssay.
